In experiment [1] the target is Tyrosine-protein kinase SYK (Homo sapiens) (UniProt P43405). The settings on record: at 10 µM.
Experiment [2] concerns the target T1, Mitogen-activated protein kinase kinase kinase 7 (Homo sapiens) (UniProt O43318).
T1 sequence (whole entry): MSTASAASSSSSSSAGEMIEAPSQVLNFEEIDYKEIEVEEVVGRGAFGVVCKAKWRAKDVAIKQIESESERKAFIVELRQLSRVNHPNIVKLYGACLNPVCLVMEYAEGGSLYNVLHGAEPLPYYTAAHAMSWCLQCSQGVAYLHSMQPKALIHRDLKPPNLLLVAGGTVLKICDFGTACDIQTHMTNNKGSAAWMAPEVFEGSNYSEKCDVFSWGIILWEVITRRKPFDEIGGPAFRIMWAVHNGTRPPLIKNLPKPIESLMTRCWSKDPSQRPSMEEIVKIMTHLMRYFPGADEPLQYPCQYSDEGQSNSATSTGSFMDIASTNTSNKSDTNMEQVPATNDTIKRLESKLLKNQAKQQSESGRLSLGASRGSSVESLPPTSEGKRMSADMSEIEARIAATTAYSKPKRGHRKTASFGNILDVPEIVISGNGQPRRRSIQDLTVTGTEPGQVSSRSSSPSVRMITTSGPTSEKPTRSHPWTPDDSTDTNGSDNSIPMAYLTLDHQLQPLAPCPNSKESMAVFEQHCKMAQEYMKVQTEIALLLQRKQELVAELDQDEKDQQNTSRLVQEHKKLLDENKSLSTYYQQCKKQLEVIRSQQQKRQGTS
The settings on record: at 1 µM.

The target of experiment [3] is T1, Mitogen-activated protein kinase kinase kinase 7 (Homo sapiens). The settings on record: at 10 µM.
Experiment [4] deals with T2, Serine/threonine-protein kinase TAO1 (Homo sapiens) (UniProt Q7L7X3).
T2 sequence (whole entry): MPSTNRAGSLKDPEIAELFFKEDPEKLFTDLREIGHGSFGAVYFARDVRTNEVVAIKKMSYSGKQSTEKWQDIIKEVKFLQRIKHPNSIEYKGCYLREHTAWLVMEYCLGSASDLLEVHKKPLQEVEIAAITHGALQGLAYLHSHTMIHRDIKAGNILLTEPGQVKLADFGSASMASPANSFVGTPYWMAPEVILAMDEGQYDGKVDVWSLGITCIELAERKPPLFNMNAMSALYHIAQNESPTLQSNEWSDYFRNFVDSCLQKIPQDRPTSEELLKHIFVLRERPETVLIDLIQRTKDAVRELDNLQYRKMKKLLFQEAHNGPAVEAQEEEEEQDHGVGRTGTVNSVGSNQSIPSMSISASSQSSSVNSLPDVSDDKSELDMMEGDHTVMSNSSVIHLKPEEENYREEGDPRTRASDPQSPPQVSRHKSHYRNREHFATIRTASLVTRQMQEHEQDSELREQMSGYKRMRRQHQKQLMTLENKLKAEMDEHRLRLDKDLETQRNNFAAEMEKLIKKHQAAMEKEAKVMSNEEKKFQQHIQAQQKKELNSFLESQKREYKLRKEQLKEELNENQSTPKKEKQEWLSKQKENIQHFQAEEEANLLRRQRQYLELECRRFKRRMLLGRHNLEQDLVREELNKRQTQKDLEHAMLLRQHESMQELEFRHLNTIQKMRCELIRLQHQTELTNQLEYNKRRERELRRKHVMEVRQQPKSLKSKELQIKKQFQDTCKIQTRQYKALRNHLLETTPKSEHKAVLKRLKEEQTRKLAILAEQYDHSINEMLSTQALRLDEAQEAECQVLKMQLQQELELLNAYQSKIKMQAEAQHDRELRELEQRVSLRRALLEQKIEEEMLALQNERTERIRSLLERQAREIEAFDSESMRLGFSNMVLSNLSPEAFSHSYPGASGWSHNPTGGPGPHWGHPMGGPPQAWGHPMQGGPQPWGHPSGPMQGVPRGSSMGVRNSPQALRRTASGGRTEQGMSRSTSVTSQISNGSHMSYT
The settings on record: at 1 µM.

The target in experiment [5] is T2, Serine/threonine-protein kinase TAO1 (Homo sapiens). The settings on record: at 10 µM.
Experiment [6] concerns the target T3, Serine/threonine-protein kinase TAO2 (Homo sapiens) (UniProt Q9UL54).
T3 sequence (whole entry): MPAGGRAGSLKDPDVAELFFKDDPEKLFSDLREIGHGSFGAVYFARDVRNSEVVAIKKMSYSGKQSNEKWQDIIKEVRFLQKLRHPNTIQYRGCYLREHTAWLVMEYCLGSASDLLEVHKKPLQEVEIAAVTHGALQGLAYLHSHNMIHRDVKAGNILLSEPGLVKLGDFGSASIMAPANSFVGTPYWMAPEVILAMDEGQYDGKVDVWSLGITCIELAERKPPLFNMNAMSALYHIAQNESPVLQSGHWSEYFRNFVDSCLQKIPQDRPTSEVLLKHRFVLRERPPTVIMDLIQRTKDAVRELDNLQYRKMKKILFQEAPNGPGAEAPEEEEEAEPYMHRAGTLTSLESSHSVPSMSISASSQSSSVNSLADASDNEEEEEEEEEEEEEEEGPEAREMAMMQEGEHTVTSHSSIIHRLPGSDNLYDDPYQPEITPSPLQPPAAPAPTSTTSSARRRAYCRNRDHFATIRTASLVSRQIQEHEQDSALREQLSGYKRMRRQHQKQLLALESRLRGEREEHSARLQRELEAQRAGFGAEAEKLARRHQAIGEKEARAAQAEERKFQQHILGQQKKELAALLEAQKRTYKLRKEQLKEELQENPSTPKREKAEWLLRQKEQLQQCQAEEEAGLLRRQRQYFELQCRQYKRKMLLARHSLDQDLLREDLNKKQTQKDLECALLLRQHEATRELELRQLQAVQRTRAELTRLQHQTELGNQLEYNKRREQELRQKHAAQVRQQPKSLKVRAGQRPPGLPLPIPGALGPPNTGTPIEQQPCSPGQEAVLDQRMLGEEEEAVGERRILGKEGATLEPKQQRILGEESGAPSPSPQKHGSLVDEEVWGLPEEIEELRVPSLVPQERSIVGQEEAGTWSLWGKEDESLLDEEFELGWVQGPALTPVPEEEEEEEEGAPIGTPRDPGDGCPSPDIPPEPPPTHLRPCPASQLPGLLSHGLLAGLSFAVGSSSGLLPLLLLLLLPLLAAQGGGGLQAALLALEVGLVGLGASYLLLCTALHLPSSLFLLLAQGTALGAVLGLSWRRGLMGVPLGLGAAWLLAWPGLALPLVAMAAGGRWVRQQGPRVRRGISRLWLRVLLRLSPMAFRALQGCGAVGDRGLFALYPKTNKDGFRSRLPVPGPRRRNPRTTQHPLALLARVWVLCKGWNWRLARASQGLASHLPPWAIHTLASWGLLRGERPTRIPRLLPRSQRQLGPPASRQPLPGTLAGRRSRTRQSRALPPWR
The settings on record: at 1 µM.

In experiment [7] the target is T3, Serine/threonine-protein kinase TAO2 (Homo sapiens). The settings on record: at 10 µM.
Experiment [8] concerns the target T4, Serine/threonine-protein kinase TAO3 (Homo sapiens) (UniProt Q9H2K8).
T4 sequence (whole entry): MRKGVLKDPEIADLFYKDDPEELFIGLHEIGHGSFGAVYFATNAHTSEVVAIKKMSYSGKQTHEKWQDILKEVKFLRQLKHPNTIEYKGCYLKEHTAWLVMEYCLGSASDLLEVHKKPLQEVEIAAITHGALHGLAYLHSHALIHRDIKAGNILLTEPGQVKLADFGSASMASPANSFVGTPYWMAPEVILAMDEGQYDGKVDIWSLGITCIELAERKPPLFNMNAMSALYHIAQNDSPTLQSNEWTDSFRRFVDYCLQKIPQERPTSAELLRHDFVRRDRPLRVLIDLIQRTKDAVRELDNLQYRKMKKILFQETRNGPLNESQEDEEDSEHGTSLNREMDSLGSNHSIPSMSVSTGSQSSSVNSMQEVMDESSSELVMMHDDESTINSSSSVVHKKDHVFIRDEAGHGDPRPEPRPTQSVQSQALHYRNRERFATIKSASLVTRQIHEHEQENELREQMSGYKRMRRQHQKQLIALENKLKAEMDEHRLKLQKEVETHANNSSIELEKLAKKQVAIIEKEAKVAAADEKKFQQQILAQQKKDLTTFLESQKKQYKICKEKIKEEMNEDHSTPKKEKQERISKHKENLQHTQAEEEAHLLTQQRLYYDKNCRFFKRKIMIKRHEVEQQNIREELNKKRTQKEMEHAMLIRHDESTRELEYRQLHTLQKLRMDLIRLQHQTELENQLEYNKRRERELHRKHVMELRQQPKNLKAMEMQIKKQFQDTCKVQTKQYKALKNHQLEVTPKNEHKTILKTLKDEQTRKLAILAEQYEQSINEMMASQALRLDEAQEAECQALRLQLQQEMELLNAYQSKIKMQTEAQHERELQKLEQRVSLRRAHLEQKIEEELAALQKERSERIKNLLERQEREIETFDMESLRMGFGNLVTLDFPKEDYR
The settings on record: at 1 µM.

Experiment [9] has as its target T4, Serine/threonine-protein kinase TAO3 (Homo sapiens). The settings on record: at 10 µM.
For experiment [10], the target named is T5, Serine/threonine-protein kinase TBK1 (Homo sapiens) (UniProt Q9UHD2).
T5 sequence (whole entry): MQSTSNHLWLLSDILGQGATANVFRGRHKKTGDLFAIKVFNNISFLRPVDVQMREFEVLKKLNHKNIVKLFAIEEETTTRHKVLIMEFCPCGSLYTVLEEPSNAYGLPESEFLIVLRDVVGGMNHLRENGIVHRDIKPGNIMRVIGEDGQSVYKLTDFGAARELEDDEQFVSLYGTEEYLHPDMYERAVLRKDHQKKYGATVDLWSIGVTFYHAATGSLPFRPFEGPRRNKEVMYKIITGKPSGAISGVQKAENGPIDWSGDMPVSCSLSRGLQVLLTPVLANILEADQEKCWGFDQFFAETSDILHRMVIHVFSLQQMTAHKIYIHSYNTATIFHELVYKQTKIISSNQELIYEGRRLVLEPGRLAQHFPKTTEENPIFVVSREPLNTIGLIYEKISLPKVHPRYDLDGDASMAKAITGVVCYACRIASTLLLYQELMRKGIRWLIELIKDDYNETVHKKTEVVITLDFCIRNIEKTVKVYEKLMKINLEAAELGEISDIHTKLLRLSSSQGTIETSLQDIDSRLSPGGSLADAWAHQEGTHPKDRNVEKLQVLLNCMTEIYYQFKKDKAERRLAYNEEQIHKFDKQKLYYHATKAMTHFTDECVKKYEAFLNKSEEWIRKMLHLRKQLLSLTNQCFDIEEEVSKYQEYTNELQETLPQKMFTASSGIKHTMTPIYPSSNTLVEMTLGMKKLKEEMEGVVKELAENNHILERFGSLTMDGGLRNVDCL
The settings on record: at 1 µM.

Consider `CC(C)c1nn(-c2c(Cl)cccc2Cl)c2nc(Cc3ccc(OCCO)cc3)[nH]c(=O)c12`, for which the residual activity in [1] amounted to 96%; in [2], 97%; in experiment [3], 63%; in experiment [4], 61%; in experiment [5], 13%; in experiment [6], 84%. Besides, the residual activity is 22% in [7], 55% in experiment [8], 9% in experiment [9] and 82% in [10].

The record behind these values is ChEMBL document CHEMBL2218924, “A broad activity screen in support of a chemogenomic map for kinase signalling research and drug discovery” (Biochem J, 2013).
